FBW7 activator: FBW7 E3 ligase activators, primary screen, biochemical, AlphaScreen, human. F-box/WD repeat-containing protein 7 (Homo sapiens), Q969H0. AlphaScreen FBW7–phospho-cyclin E peptide binding, activator screen. normalized activity (activation), % at 26.1 µM. 0.13% of 650,000 active; in the data active = normalized activity above about 1.9%;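 also: purified mutant Fbw7 with reduced substrate affinity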
GPR151 activ: activators of human GPR151, primary screen, cell-based, PathHunter beta-arrestin, luminescence | activation, % at 11.2 µM | G-protein coupled receptor 151 (Homo sapiens), Q8TDV0 | 1% of 650,000 active | PathHunter beta-arrestin GPR151 cells; in the data active = activation above about 4.9%;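 also: 0% = median of compound wells and 100% = cells with positive control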
MITF primary: MITF inhibitors, primary screen, biochemical, AlphaScreen, human. Microphthalmia-associated transcription factor (Homo sapiens), O75030. AlphaScreen MITF homodimerization, bead proximity signal. inhibition, % at 2.6 µM. 0.91% of 650,000 active; in the data active = inhibition above about 50%;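 also: 0% = vehicle wells with protein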
Target sequence (O75030 whole entry, looked up): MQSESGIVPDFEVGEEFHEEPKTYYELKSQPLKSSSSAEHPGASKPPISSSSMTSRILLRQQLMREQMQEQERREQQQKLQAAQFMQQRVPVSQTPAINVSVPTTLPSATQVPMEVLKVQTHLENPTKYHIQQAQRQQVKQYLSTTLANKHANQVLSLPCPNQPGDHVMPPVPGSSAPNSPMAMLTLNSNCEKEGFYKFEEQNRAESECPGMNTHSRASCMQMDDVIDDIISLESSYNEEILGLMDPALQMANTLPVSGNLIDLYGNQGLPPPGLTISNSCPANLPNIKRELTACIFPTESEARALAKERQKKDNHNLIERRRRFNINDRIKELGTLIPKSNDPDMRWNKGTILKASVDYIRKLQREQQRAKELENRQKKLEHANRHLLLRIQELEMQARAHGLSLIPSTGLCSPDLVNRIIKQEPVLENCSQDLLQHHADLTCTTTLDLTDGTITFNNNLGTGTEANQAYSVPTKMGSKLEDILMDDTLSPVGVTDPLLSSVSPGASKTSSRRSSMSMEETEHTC
TEAD-YAP inh: TEAD-YAP interaction inhibition, primary screen, TEAD-YAP interaction inhibitor project, luminescence, HEK-TIYL cells | TEAD-Gal4/YAP UAS-luciferase luminescence | inhibition, % at 9.12 µM | 1.4% of 640,000 active | AID 1259422, 2018; in the data active = inhibition above about 32%;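 also: 0% = median of test compound wells and 100% = reference inhibitor wells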
MITF confirm: MITF inhibitors, retest of hits, confirmation, biochemical, AlphaScreen, triplicate. shares compounds with MITF primary. AlphaScreen MITF homodimerization, biotin/His-MITF beads. inhibition, % at 2.6 µM. 16% of 4,700 active;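 active = inhibition above a cutoff derived from the DMSO control wells, cut at about 28% in these data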;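 also: 0% = MITF dimer wells with DMSO only; inhibitors lower the bead chemiluminescence by keeping MITF from dimerizing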
AS interf DR: AlphaScreen optical interference compounds, dose response, counter-screen, biochemical, HTS. shares compounds with MITF primary. AlphaScreen optical interference counterscreen, cell-free. IC50, µM. 6% of 480 active. AID 1259373, 2018; call rule not given here
AS interf ctr: AlphaScreen optical interference compounds, counter-screen for MITF inhibitor project, biochemical, triplicate; shares compounds with MITF primary; LysRS AlphaScreen counterscreen, signal interference; inhibition, % at 2.6 µM; 7.6% of 4,700 active; AID 1259376, 2018;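 active = inhibition above a cutoff derived from the DMSO control wells, cut at about 30% in these data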
Numbers without * were called inactive; nt = no result given. Only some compounds are listed: those with a hit (about 3.4% of all), similar ones and a draw of the others.

SMILES	FBW7 activator	GPR151 activ	MITF primary	TEAD-YAP inh	MITF confirm	AS interf ctr	others
CCC1CCCCN1CCN1C(=O)C2C(C(=O)Nc3cc(C)cc(C)c3)C3C=CC2(O3)C1C(=O)NC1CCCC(C)C1C (stereo not given)	1	0	15	8	nt	nt
FC(F)(F)c1ccccc1CN1CCN(Cc2ccccn2)CC1	0	3	78*	2	-9	4
O=[N+]([O-])c1ccc(CN2CCN(Cc3cccnc3)CC2)cc1	0	-1	64*	-4	-21	2
Cc1ccc(Oc2ccc(OCC(=O)NCC3CCCO3)cc2)cc1 (stereo not given)	0	0	75*	16	0	11
CCN1CCN(CCOCCOc2ccc(F)cc2)CC1	0	0	70*	8	32*	10	AS interf DR=>6.5
Cc1c(C(=O)NC(C)C)sc2ncn(CC(=O)N3CCCCC3C)c(=O)c12 (stereo not given)	0	0	7	0	nt	nt
Cc1cc(Br)ccc1OCCOCCNC(C)(C)C	0	-2	63*	6	4	-1
COc1cc(Nc2nc(Nc3ccc(NC(C)=O)cc3)c3ncn(C4CCCCC4)c3n2)cc(OC)c1OC	0	1	5	-7	nt	nt
COc1ccc(NC(=O)CC(NCc2ccccn2)C(=O)O)cc1 (stereo not given)	0	4	110*	-15	107*	100*
CN=c1scc(C)n1/N=C/c1ccc2c(c1)OCO2	0	-7	14	15	nt	nt
CC1=C(C#N)C(c2cc3c(cc2[N+](=O)[O-])OCO3)C2=C(CCCC2=O)N1 (stereo not given)	0	-1	60*	11	80*	-27	AS interf DR=>6.5
O=C(c1cc2ccccc2oc1=O)N(Cc1ccc(F)cc1)C1CC1	1	-1	13	3	nt	nt
CCCn1c2c(c(=O)n(C)c1=O)C(c1cccc(F)c1)C1=C(COC1=O)N2 (stereo not given)	0	0	5	0	nt	nt
COc1cc(CNc2ccccc2)cc2c1OCO2	0	0	62*	-5	-1	-4
C=CCc1cc(C)ccc1OCCOCCN1CCN(C)CC1	0	1	60*	3	-7	-7
O=C(/C=C/c1ccc(-c2ccc(F)cc2)o1)c1ccco1	0	0	58*	-64	77*	40*
O=C(O)COc1ccc(-n2cccc2)cc1	0	-1	74*	-1	50*	-4	AS interf DR=>6.5
COC(=O)CSc1nnc(-c2ccc(C)cc2)o1	0	-1	4	1	nt	nt
O=C(/C=C/c1ccco1)Nc1nnc(-c2ccco2)s1	0	0	52*	30	57*	8	AS interf DR=>6.5
CCN(CC)Cc1cccc2cccnc12	0	0	15	3	nt	nt
CNC(=S)N1CCCC(c2nc3ccc(C)cc3[nH]2)C1 (stereo not given)	0	-1	5	11	nt	nt
CN1CCN(CCOCCOc2cccc(Cl)c2Cl)CC1	0	-1	51*	-5	5	14
CN(C)C(CNCC(O)COc1ccccc1)c1cccs1 (stereo not given)	0	2	71*	9	-3	2
Cc1oc(C(=O)N2CCC3(CC2)Nc2ccccc2-n2cccc23)cc1CN1CCOCC1	0	1	12	5	nt	nt
Cc1ccc(-n2nnc3c(SCC(=O)Nc4ccccc4)ncnc32)cc1	1	2	-1	2	nt	nt
SMILES	FBW7 activator	GPR151 activ	MITF primary	TEAD-YAP inh	MITF confirm	AS interf ctr	others
COc1cc(CN2CCN(Cc3cccc(Br)c3)CC2)cc2c1OCO2	0	0	65*	1	1	14
CCN1CCN(CCOc2ccc(C)cc2Br)CC1	0	1	24	0	nt	nt
CN(C)CCCN(CCCN(C)C)Cc1ccc(Br)cc1	0	0	54*	2	-1	8
CCOC(=O)C1(CCOC)CCN(C(C)Cc2ccccc2OC)CC1 (stereo not given)	0	-1	10	-9	nt	nt
O=C(CN1CCN(Cc2ccc(Cl)c(Cl)c2)CC1)c1ccco1	0	0	61*	-1	7	19
Cc1ccc(OCCCN2CCN(C)CC2)c(C(C)(C)C)c1	0	1	31	-1	nt	nt
Cc1ccc(C)c(NNC(=O)C(=O)NNc2cc(C)ccc2C)c1	0	1	51*	-2	2	-4
S=c1n(CN2CCOCC2)cnn1CN1CCOCC1	0	0	-20	-2	nt	nt
CC(=O)Nc1ccc(S(=O)(=O)Nc2cccc3c([N+](=O)[O-])cccc23)cc1	0	2	-2	-6	nt	nt
O=C(C1CCCN1S(=O)(=O)c1cccc2cccnc12)N1CCc2ccccc21 (stereo not given)	0	1	73*	8	-18	-4
Clc1cc(Br)ccc1OCCCCn1ccnc1	0	0	74*	-8	2	6
CC1C(=O)NN=C1C(=O)N/N=C\c1cccc(O)c1 (stereo not given)	1	-7	28	28	nt	nt
Cc1cc(C)cc(NS(=O)(=O)c2ccc3c(c2)OCC(=O)N3)c1	0	1	-8	-12	nt	nt
CC1CCN(C(C)C(=O)NCc2ccco2)CC1 (stereo not given)	0	1	80*	-5	18	23
COc1ccccc1CNC(=O)C/C(C)=N/NC(=O)C(=O)NC(C)C	0	1	-4	2	nt	nt
CC(C)[C@@H](CO)Nc1ccc2ncc(-c3cccc(N(C)C)c3)n2n1	0	0	11	4	nt	nt
O=C(Nc1ccc(S(=O)(=O)N2CCCC2)cc1)Nc1cccc(C(F)(F)F)c1	0	-2	5	4	nt	nt
c1ccc(-c2ccccc2OCCCN2CCNCC2)cc1	0	-1	64*	-2	-2	10
O=C1CC(c2ccccc2)=NO1	0	-1	56*	-6	13	12
C=CCc1cccc(Cl)c1OCCN1CCNCC1	0	0	56*	7	-14	-2
O=C(COC(=O)/C=C/c1ccco1)NCc1ccco1	0	-2	63*	-3	64*	-1	AS interf DR=>6.6
C=CCNC(=S)N/N=C\c1cn(CC(=O)Nc2ccc3c(c2)OCO3)c2ccccc12	0	1	2	2	nt	nt
COCC(=O)n1nc(NCc2ccc(OC)cc2)nc1NCc1ccc(OC)cc1	0	3	-16	4	nt	nt
